In PubChem BioAssay (NCI):
This is part of a sample that, as a whole, favours compounds with a hit. Of some 83,000 tested, about 20% had one in any assay.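 Each cell line was grown in a 96-well plate and treated with one concentration of compound for 48 hours. Values below 10 were considered active.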 The source made the active and inactive calls.

test system: T-47D breast; assay: NCI-60 one-dose screen, 48 h (100 = growth as untreated, 0 = no growth, -100 = all killed); conditions: 10 µM unless noted
Method: Growth inhibition of the T-47D human tumor cell line is measured as a screen for anti-cancer activity. Cells are grown in 96 well plates and exposed to the test compound for 48 hours. Compounds are tested at a single concentration, which is 10^-5 M for most compounds. The reported endpoint is percent growth (GI% or GIPRCNT), where numbers from 0 - 100% represent growth inhibition, and numbers from -100% - 0 represent cell death. For example, a value of 40 represents 60% growth inhibition. A value of 0 means no net growth occurred over the course of the experiment. A value of -40 indicates 40% of cells at the beginning of the experiment died by the end of the experiment. A value of -100 means all cells are dead at the end of the experiment.
NCI-60 Human Tumor Cell Lines Screen was performed using the standard one-dose NCI protocol, which is described in more detail at https://dtp.cancer.gov/discovery_development/nci-60/default.htm.
Compounds with GIPRCNT values below 10 were considered active. Activity score was based on GIPRCNT using the following formula: […]
Score is 0 for GIPRCNT values of 100 or above, 50 for GIPRCNT values of 0, and 100 for GIPRCNT values of -100.

Compound	growth
COc1ccc(/C=N/NC(=O)Cn2c(Cc3cccc4ccccc34)nc3ccccc32)cc1	85.8% (inactive)
COc1cc(/C=C2\C=C(c3ccc(F)cc3)N(Cc3ccccc3)C2=O)cc(OC)c1OC	49.1% (inactive)
COc1ccc(Cl)cc1NC(N)=S	96.3% (inactive)
CN(C)c1nc(N)c(N=O)c(N)n1	104% (inactive)
C=CCN=C1NC(=O)/C(=C/c2cc(C(C)(C)C)c(O)c(C(C)(C)C)c2)S1	47.1% (inactive)
COc1ccc(/C=C/C(=O)OCC(=O)NNC(=O)c2ccccc2)cc1OC	101% (inactive)
CCN(CC)S(=O)(=O)c1ccc2[nH]c(=O)cc(C(=O)Nc3ccc(OC)cc3OC)c2c1	101% (inactive)
O=c1c2cccc3c(Nc4ccc(F)cc4)ccc(c32)c2nc3ccccc3n12	23.4% (inactive)
COc1ccc(NC(=O)CSc2nc3ccccc3c(=O)n2Cc2cc(OC)c(OC)c(OC)c2)cc1	84% (inactive)
COC(=O)c1cc(-c2cccs2)c(C#N)c(N)c1C#N	69.1% (inactive)
COc1ccc(C2CC(c3cccs3)=NN2c2ccc(S(=O)(=O)NC(=O)Nc3ccc(C)cc3)cc2)cc1 (stereo not given)	78.8% (inactive)
COc1cc(C2C=C(C)N=C3SC=CN32)cc(OC)c1OC (stereo not given)	98.8% (inactive)
C=C1C(=O)O[C@H]2[C@H]1CC/C(COC(=O)NCc1ccc(OC)cc1)=C\CC[C@@]1(C)O[C@@H]21	17.5% (inactive)
Nc1c(C(=O)Nc2ccccc2)sc2nc3c(cc12)CCCCC3	42.2% (inactive)
O=c1oc2c([nH]c3ccc4ccccc4c32)c2ccccc12	77.5% (inactive)
Nc1nc(-c2cc3ccccc3o2)cc(=O)c(=O)[nH]1	104% (inactive)
O=C1N=C(c2c(-c3[nH]c(=O)c4ccc(Br)cc4c3O)c(O)c3ccccc3c2O)C(=O)c2cc(Br)ccc21	-34.2% (active)
CN(C)c1ccc(-c2ccc(-c3ccc(C(=N)N)cn3)o2)cc1	-68.2% (active)
C=C1C(=O)O[C@H]2[C@H]1CC/C(COC(=O)NCc1cc(OC)cc(OC)c1)=C\CC[C@@]1(C)O[C@@H]21	-8.17% (active)
CCN(C(=O)c1cc2ccccc2[nH]1)[C@H]1CCC[C@@H](NCc2ccc(OC)cc2)C1	82.7% (inactive)

Compound	growth
O=C(Nc1ccc(Cl)cc1)c1cc(-c2ccc(F)cc2)c2sc(=O)[nH]c2n1	3.75% (active)
C/C1=C\CCC2(C)OC2CC2CCC(C)(O)C(CC1)C2(C)C (stereo not given)	91.7% (inactive)
Cc1ccc2nc(-c3c(N)n[nH]c3CCCO)[nH]c(=O)c2c1	111% (inactive)
Cc1cc(Nc2nc(C(=O)Nc3ccccc3)nc3ccccc23)n[nH]1	47% (inactive)
COc1ncc(-c2ccc3ncnc(Nc4cccc(Cl)c4)c3c2)cc1N(S(C)(=O)=O)S(C)(=O)=O	18.5% (inactive)
CCCCOc1nc2c(C)cccc2cc1C1CNC(=O)c2ccccc2N1 (stereo not given)	58.4% (inactive)
Nc1nn2cc(-c3ccc(Cl)s3)nc2c2ccccc12	55.8% (inactive)
CN=S(=O)(NC(=O)c1ccc(Cl)cc1Cl)c1ccc(Br)s1 (stereo not given)	95.8% (inactive)
CC(C)C[C@H](NC(=O)[C@@H](Cc1ccccc1)n1ccc(Nc2ccccc2)cc1=O)B(O)O	-15.4% (active)
CC/C=C\C/C=C\C[C@H]1C/C=C2/C(=O)C=C[C@H]2C/C=C\CCC(=O)O1	12.9% (inactive)
COc1cc(C2C=C(C)N=C3SC=C(C)N32)cc(OC)c1OC (stereo not given)	7.98% (active)
COc1ccc(C2CC(=O)Nc3c2c(C)nn3-c2nc3ccccc3[nH]2)cc1OC (stereo not given)	65.7% (inactive)
COc1ccc(C(=O)c2cc(OC)c(OC)c(OC)c2)cc1/C=C/C(=O)c1ccc2c(c1)OCO2	33.1% (inactive)
O=c1cc(C2NCCc3c2[nH]c2ccccc32)c2c(ccc3ccccc32)o1 (stereo not given)	59.1% (inactive)
COc1cc(/C=C/C(=O)c2ccc(NC(=O)CN3CCN(c4cc5c(cc4F)c(=O)c(C(=O)O)cn5C4CC4)CC3)cc2)cc(OC)c1OC	17.5% (inactive)
COc1cc(OC)c(C(=O)/C=C/c2cccc(C#N)c2)c(OC)c1	4.14% (active)
O=C(/C=C/CN1CCCCC1)Nc1cc2c(Nc3ccc(F)c(Cl)c3F)ncnc2cc1OCCOC(F)F	-1.83% (active)
CC(Br)C(O)c1cc2c(cc1Br)OCO2 (stereo not given)	100% (inactive)
CCCCCC(=O)OCc1ccccc1	95.2% (inactive)
COc1ccc(OC)c(-c2ccc(-c3ccccc3N)c3[nH]c4ccccc4c23)c1	62.8% (inactive)
